Test results taken from PubChem BioAssay (NCI).
“And” between values parts separate entries of the source, which are not always exact repeats. Identical values can stand only once. This is part of a sample that, as a whole, favours compounds with a hit. Of some 79,000 tested, about 15% had one in any assay. More than one record can exist for a structure, and the calls need not agree. The source made the active and inactive calls. Cut-off read from the data, not from the text of the source: active = growth inhibition above about 70%; inactive = the rest.

Test: NCI Yeast Anticancer Drug Screen. Data for the mec2-1 strain (AID 157)
Details: S. cerevisiae mec2-1 strain, at 50.0 µM, stronger effect = higher value
Procedure, shortened: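 Mutant yeast (mec2-1) grown with compound; growth inhibition relative to vehicle control reported.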

Structure (SMILES) | growth inhibition
O=c1[nH]c(SCc2ccccc2[N+](=O)[O-])nc2nc[nH]c12 | -20.8% (inactive) and 6.4% (inactive)
OC1CCN2Cc3ccccc3N=C12 (centres undefined) | -0.3% (inactive) and 21.7% (inactive)
C=CC/C(=N\OS(=O)(=O)O)SC1OC(CO)C(O)C(O)C1O (centres undefined) | -30.6% (inactive) and -21.5% (inactive)
CCc1ccc(N)cc1 | -16.6% (inactive) and 4.3% (inactive)
CC(O)(c1cccc(Cl)c1)C(c1ccccc1)c1ccccn1 (centres undefined) | 79.2% (active) and 97.9% (active)
C1=C(c2cccc3ccccc23)CCCC1 | 7.45% (inactive) and -4.1% (inactive)
Cn1c(=O)c(Br)cn(C2OC(CO)C3OC32)c1=O (centres undefined) | -0.8% (inactive) and -4.2% (inactive)
NC1CCCCCCC1 | -4.95% (inactive) and 2.2% (inactive)
O=C(NS(=O)(=O)c1ccccc1)OCc1ccccc1 | -11.8% (inactive) and -4.35% (inactive)
CCCCOc1ccc2nc3cc(Cl)ccc3c(Cl)c2n1 | -10.8% (inactive) and -43.5% (inactive)
N/N=C(/C(=O)c1ccccc1)c1ccccc1 | 5.4% (inactive) and 10% (inactive)
CC(=O)OC(COC(=O)c1ccccc1)C(OC(C)=O)C(OC(C)=O)C(COC(=O)c1ccccc1)OC(C)=O (centres undefined) | -7.8% (inactive) and 2.5% (inactive)
CCOC(=O)CNC(=O)c1ccccc1 | -7% (inactive) and -36.4% (inactive)
CCCCN(CCCC)CCCN | -1.45% (inactive) and -6.9% (inactive)

Test: NCI Yeast Anticancer Drug Screen. Data for the sgs1 mgt1 strain (AID 161);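 note: 0% = growth of cultures given vehicle only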
Details: S. cerevisiae sgs1 mgt1 strain, at 50.0 µM, stronger effect = higher value
Procedure, shortened: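 Yeast cells carrying a defined DNA-repair defect were exposed to test compounds. Growth inhibition was measured relative to vehicle-treated controls.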

Structure (SMILES) | growth inhibition
CC(=O)OCC(OC(C)=O)C(OC(C)=O)C(OC(C)=O)C(C=NN(C(C)=O)S(=O)(=O)c1ccc(/C=C2\NC(=O)N(C)C2=O)cc1)OC(C)=O (centres undefined) | 19.9% (inactive) and 15.7% (inactive)
O=C(O)C1C2OC(C(Br)C2Br)C1C(=O)O (centres undefined) | -2.45% (inactive) and -26.4% (inactive)
COc1cc2c(c(OC)c1OC)-c1ccc(OC)c(=O)cc1C([N+](C)(C)C)CC2 (centres undefined) | 16.9% (inactive) and -18.1% (inactive)
Cc1ccc2ccccc2[n+]1C | -1.25% (inactive) and -16.4% (inactive)
COc1ccc(C(O)C(NCCO)c2ccc(OC)cc2)cc1 (centres undefined) | 42.7% (inactive) and -3.7% (inactive)
C/C=C(\C)c1cc(=O)c2c(C)cc3c(c2o1)C(=O)c1c(O)c(C2CC(C)(N(C)C)C(O)C(C)O2)cc(C2CC(N(C)C)C(O)C(C)O2)c1C3=O (centres undefined) | 14.6% (inactive) and 17.4% (inactive)
CCOC(=O)c1ccc(N=[N+]([O-])c2ccc(C(=O)OCC)cc2)cc1 | 2.8% (inactive) and -7.65% (inactive)
C[N+](C)(C)CCOC(=O)c1ccccc1CBr | 16.8% (inactive) and 85.9% (active)
CC(=O)OCC1OC(n2cnc3c(N)ncnc32)C(OC(C)=O)C1OC(C)=O (centres undefined) | 18.8% (inactive) and 0.2% (inactive)
CC(=O)/C=C/C1=C(C)CCCC1(C)C | -18.1% (inactive) and -19.4% (inactive)
COc1ccc2c(=O)c(C)c(-c3ccccc3)oc2c1CN(C)C | 10.3% (inactive) and -26.6% (inactive)
Oc1ccccc1-c1nc2ccccc2o1 | -13.8% (inactive) and 7.15% (inactive)
Cc1cn(C2CC(CCCO)C(CO)O2)c(=O)[nH]c1=O (centres undefined) | 6.7% (inactive) and 2.7% (inactive)
N#CC1OC1c1cccc[n+]1[O-] (centres undefined) | 0.85% (inactive) and -8.7% (inactive)
O=C(CCCCCCCCC(=O)NCC1(c2ccccc2)CCN(Cc2ccccc2)CC1)NCC1(c2ccccc2)CCN(Cc2ccccc2)CC1 | -13.8% (inactive) and -19.2% (inactive)
CCCCc1ccc(OC2OC(COC(C)=O)C(OC(C)=O)C(OC(C)=O)C2OC(C)=O)cc1 (centres undefined) | -42.8% (inactive) and -12.9% (inactive)
S=c1nc[nH]c2ccccc12 | -11% (inactive) and 12.9% (inactive)
OC1COCOC1C1OCOCC1O (centres undefined) | 2.3% (inactive) and 19.4% (inactive)
OCC(O)C(O)C(O)C(O)[C@@H](O)c1nc2ccccc2[nH]1 (some centres undefined) | -2.75% (inactive) and -4.4% (inactive)
CC(CC(=O)O)C(C(=O)O)C(=O)O (centres undefined) | -33.5% (inactive) and -16.6% (inactive)

Structure (SMILES) | growth inhibition
C/C(=N\NS(C)(=O)=O)C(C)(C)C | 2.35% (inactive) and 21.3% (inactive)
COc1cc2c(cc1OC)C(=O)C1COC(=O)C1C2 (centres undefined) | -8.7% (inactive) and 14.8% (inactive)
Nc1cc(S(=O)(=O)O)ccc1Cl | 11.2% (inactive) and -20.6% (inactive)
COc1ccc(COC(=O)NCC(=O)NC(C)C(=O)NC(Cc2ccccc2)C(=O)OCc2ccccc2)cc1 (centres undefined) | -14.9% (inactive) and -1.9% (inactive)
NCC1CCC(CN)CC1 (centres undefined) | -17.6% (inactive) and -24.7% (inactive)
CCCCCC(Br)C(Br)CC(Br)C(Br)CCCCCCCC(=O)c1ccc2ccccc2c1O (centres undefined) | 10.4% (inactive) and 2.9% (inactive)
O=c1[nH]c(SCc2ccccc2[N+](=O)[O-])nc2nc[nH]c12 | -11.8% (inactive) and -0.5% (inactive)
OC1CCN2Cc3ccccc3N=C12 (centres undefined) | 17.4% (inactive) and -5.9% (inactive)
C=CC/C(=N\OS(=O)(=O)O)SC1OC(CO)C(O)C(O)C1O (centres undefined) | -0.75% (inactive) and -20.6% (inactive)
CCc1ccc(N)cc1 | -23.4% (inactive) and -4.25% (inactive)
CC(O)(c1cccc(Cl)c1)C(c1ccccc1)c1ccccn1 (centres undefined) | 95% (active) and 97.8% (active)
C1=C(c2cccc3ccccc23)CCCC1 | -12.4% (inactive) and -5.1% (inactive)
Cn1c(=O)c(Br)cn(C2OC(CO)C3OC32)c1=O (centres undefined) | 18.1% (inactive) and 4.9% (inactive)
NC1CCCCCCC1 | 0.75% (inactive) and 3.8% (inactive)
O=C(NS(=O)(=O)c1ccccc1)OCc1ccccc1 | -14.8% (inactive) and -15.3% (inactive)
CCCCOc1ccc2nc3cc(Cl)ccc3c(Cl)c2n1 | -9.75% (inactive) and 22.9% (inactive)
N/N=C(/C(=O)c1ccccc1)c1ccccc1 | 5.4% (inactive) and 0.5% (inactive)
CC(=O)OC(COC(=O)c1ccccc1)C(OC(C)=O)C(OC(C)=O)C(COC(=O)c1ccccc1)OC(C)=O (centres undefined) | -7.65% (inactive) and -9.85% (inactive)
CCOC(=O)CNC(=O)c1ccccc1 | -9.55% (inactive) and -7.05% (inactive)
CCCCN(CCCC)CCCN | -18.9% (inactive) and -5.35% (inactive)
